SW480 rerep: A quantitative high throughput screen for small molecules that induce DNA re-replication in SW480 colon adenocarcinoma cells | SW480 DNA re-replication, Hoechst DNA content imaging, 48 h | Potency, µM (doses to about 46.1 µM), for inactives: top-dose re-replication activation, actives largely listed as activators | 340,000 tested, 1.8% active | AID 624297, 2012; note: % of control where 0% means no effect; nearly all actives have a fitted effect of over 55% in size
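Hoechst fluorescence of nuclei (405 nm excitation, 500-530 nm emission) measured by plate-scanning imager after 48 hr compound exposure at 37 C; re-replication scored as increased number of nuclei with elevated intensity.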
MCF10A rerep: A quantitative high throughput screen for small molecules that induce DNA re-replication in MCF 10a normal breast cells; 350,000 tested, 2.9% active; Potency, µM (top dose mostly 46.1 µM), inactives show top-dose activity, positive = re-replication, most hits filed as activators; MCF 10A DNA re-replication, Hoechst nuclear intensity, 48 h; note: % of control where 0% means no effect; nearly all actives have a fitted effect of over 50% in size
KB-V1 cytotox: qHTS assay for MDR1-selective chemotherapeutics: Primary screen using the drug-selected MDR subline cells KB-V1 | 400,000 tested, 3.4% active | Potency, µM (series often up to 46.1 µM), actives largely listed as cytotoxic | KB-V1 MDR cells viability, CellTiter-Glo, 72 h | AID 1347076, 2019; note: % is set by controls: 0 for no effect and ±100 for the full control effect; nearly all actives have a fitted effect of over 60% in size
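Cells of the MDR subline KB-V1 are plated, dosed with compound at multiple concentrations, and incubated 72 h at 37 degrees C; CellTiter-Glo is then added and luminescence read after 10 min.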
ELG1 repair inh: qHTS screen for small molecules that inhibit ELG1-dependent DNA repair in human embryonic kidney (HEK293T) cells expressing luciferase-tagged ELG1. 330,000 tested, 2.3% active. Potency, µM (doses to about 46.1 µM), inactives show top-dose activity change, negative = inhibition, hits mostly inhibitors. HEK293T ELG1-luciferase reporter, luminescence, 16 h; DNA damage induced by 5-fluorouridine; note: % is set by controls: 0 for no effect and ±100 for the full control effect; nearly all actives have a fitted effect of over 55% in size
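Reporter activity after DNA damage by 5-fluorouridine is monitored. Compound-treated cells incubate 16 hr at 37 °C, then ONE-Glo is added for 30 min before luminescence reading.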
KB-3-1 cytotox: qHTS assay for MDR1-selective chemotherapeutics: Primary screen using the parental adenocarcinoma cell KB-3-1; KB-3-1 viability, CellTiter-Glo ATP luminescence, 72 h; Potency, µM (top dose mostly 46.1 µM), most hits filed as cytotoxic; 400,000 tested, 1.4% active; AID 1347075, 2019; note: % is set by controls: 0 for no effect and ±100 for the full control effect; nearly all actives have a fitted effect of over 60% in size
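Parental KB-3-1 adenocarcinoma cells in phenol-red-free DMEM with 10% FBS were pin-treated with compounds at several concentrations, incubated 72 h at 37 °C, and viability read by CellTiter-Glo luminescence; concentration-effect curves were fitted after normalization.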
* marks the source's active call; other numbers are inactive results; i = inactive; ? = inconclusive; . = no result given; [ ] = remark or other dose. Hits are enriched below; roughly 8.1% of the tested compounds scored in any of these assays. Calls come from the whole dose curve; as a rule, active = well fitted curve in the direction sought with a large enough effect; inconclusive = small, poorly fitted or top-dose-only effect, or another doubt; inactive = no such curve, though single readings can be large; an effect the other way counts as inactive or inconclusive. Potency is the fitted concentration of half-maximal effect.

SMILES	SW480 rerep	MCF10A rerep	KB-V1 cytotox	ELG1 repair inh	KB-3-1 cytotox
CCOC(=O)c1cnc(SC)nc1Oc1cccc(NS(=O)(=O)c2ccc(F)cc2)c1	-11.2%	9.6%	i	12.0%	i
CCOC(=O)c1c(C)[nH]c(C(=O)CN2C(=O)NC(C)(c3ccc4ccccc4c3)C2=O)c1C (stereo not given)	12.7%	-1.6%	10.3µM*	16.4µM*	i
CC(C)c1c(C(=O)N/N=C/c2cccc(OCc3ccccc3)c2)nnn1-c1nonc1N	-16.8%	16.4µM*	i	-18.8%	i
Cc1ccc(NS(=O)(=O)c2ccc3c(c2)CC(C)N3C(=O)C2CCC2)cc1Cl (stereo not given)	.	.	i	.	?
N#CN=CN1CC=C(c2ccc(Cl)cc2)CC1	.	.	2.31µM*	.	9.2µM*
COc1ccc(CC(=O)Nc2ccccc2C(=O)N2CCOCC2)cc1OC	0.581µM*	-10.6%	i	1.7%	i
COc1ccc(C(=O)/C=C/c2ccc(N3CCCCC3)c([N+](=O)[O-])c2)c(OC)c1	?	11.6µM*	?	-4.6%	i
COc1ccc(NC(=O)C2CCCN(c3nc(C)cc(C)n3)C2)cc1 (stereo not given)	-24.2%	2.91µM*	?	-14.4%	i
COc1ccc(OC)c(NC(=O)CN2CCC(NC(=O)c3ccccc3C)CC2)c1	-12.9%	?	i	?	i
COC(=O)[C@@H](Cc1c[nH]c2ccccc12)NCc1cccc(B(O)O)c1	-1.4%	6.4%	i	.	i
O=c1[nH][nH]c2c1[C@H](c1ccc(F)cc1)O[C@H](C1CCCCC1)C2	.	.	i	.	i
O=C(CN1C(=O)c2ccccc2C1=O)N1CCN(C2c3ccccc3-c3ccccc32)CC1	10.6%	-30.1%	?	16.4µM*	i
O=[N+]([O-])c1cccc(S(=O)(=O)N2CCN(c3nc(-c4cccs4)nc4ccccc34)CC2)c1	.	.	i	.	i
COc1cc(NC(=O)c2ccno2)cc(C(=O)Nc2cccc(C(F)(F)F)c2)c1	-13.4%	6.7%	?	?	i
Oc1cccc2ccc(/C=C/c3c(F)cccc3Cl)nc12	18.4µM*	27.4%	i	?	?
COc1ccc(-c2[nH]c(-c3ccc(F)cc3)nc2SCC(=O)Nc2ccc(OC)c(OC)c2)cc1	.	.	i	.	i
COc1ccc(NC(=O)CSc2nnc(-c3ccccc3)n2Cc2ccco2)c(OC)c1	1.9%	-0.6%	i	13µM*	i
COc1ccc(-c2cc(-c3ccc4c(c3)NC(=O)CO4)nc3c2COc2ccc(C)cc2-3)cc1	.	.	?	.	i
Cc1sc2ncnc(N3CCC(C(=O)Nc4nc(-c5cccs5)cs4)CC3)c2c1C	12.2%	?	5.17µM*	14.5%	?
CCn1c(COc2ccc(C)cc2)nnc1SCc1nc2ccccc2[nH]1	1.5%	21.9%	2.59µM*	?	i
CNc1ccccc1C(C)(C)c1cc(-c2ccc(F)cc2)no1	.	-4.7%	?	?	8.2µM*
CCCN1CCN(C(=S)Nc2ccccc2C(F)(F)F)CC1	-0.5%	24.1%	3.26µM*	?	20.6µM*
CC/C(=N\NC(=O)c1ccoc1C)c1ccc(C)o1	-3.5%	-1.7%	i	?	i
CCOC(=O)c1c(-c2ccccc2)oc2cc(Br)c(OCc3ccccc3)cc12	.	.	i	.	i
Cc1ccc(OCC(=O)Nc2ccc3c(c2)OCO3)cc1C	?	8.5%	i	21.9%	i
SMILES	SW480 rerep	MCF10A rerep	KB-V1 cytotox	ELG1 repair inh	KB-3-1 cytotox
COc1cc(-c2nc3n(n2)C(c2ccc(F)cc2)C2=C(CCCC2=O)N3)cc(OC)c1OC (stereo not given)	0.7%	-1.2%	i	?	i
O=C(CSc1ccc(-c2ccco2)nn1)Nc1ccc(F)cc1	-11.0%	6.6%	10.3µM*	?	i
O=C1Cc2cc(S(=O)(=O)N3CCN(c4cccc(C(F)(F)F)c4)CC3)ccc2N1	.	.	i	.	i
CN(c1ccccc1)S(=O)(=O)c1cccc(C(=O)NNC(=O)c2ccccc2)c1	-2.8%	9.9%	14.6µM*	?	20.6µM*
Nc1ccc(/C=C/C(=O)c2ccco2)cc1	1.7%	18.0%	i	?	i
Nc1nc(N)nc(-c2cc(O)ccc2O)n1	?	?	i	1.16µM*	?
O=C(CCCCl)Oc1ccc2cc(-c3ccc4ccccc4n3)c(=O)oc2c1	2.06µM*	6.51µM*	i	?	i
COc1cc(-c2ccc(NC(C)=O)c(OC)c2)ccc1NC(C)=O	-0.4%	9.0%	i	0.0%	i
c1ccc(-c2nc(-n3nc4ccccc4n3)nc3ccccc23)cc1	1.4%	3.9%	i	?	i
O=c1c2ccccc2nc(/C=C/c2ccc(O)cc2)n1CCc1ccccc1	?	23.1µM*	14.6µM*	23.1µM*	i
Cn1c(=O)c2c(nc(SCCN3CCOCC3)n2Cc2cccc3ccccc23)n(C)c1=O	0.4%	-1.5%	4.11µM*	?	i
COc1ccc(NC(=O)c2c(-c3ccccc3Cl)noc2C)c(OC)c1	-1.1%	6.5%	i	18.4µM*	i
O=C(NCc1cccnc1)c1ccc(COc2ccccc2Cl)cc1	?	4.8%	i	?	i
Cc1ccccc1CNC(=O)C(=O)NCC1CCCN1S(=O)(=O)c1ccccc1 (stereo not given)	-3.7%	2.6%	?	9.9%	i
O=C(Nc1ccc(CN2CCOCC2)cc1)c1ccc(-c2cccc([N+](=O)[O-])c2)o1	16.7%	2.2%	?	13µM*	?
COCCNC(=O)c1cc2oc3ccccc3c2n1C	-4.0%	8.3%	23.1µM*	?	i
Cc1ccc(Cl)cc1NC(=O)NCc1cccnc1	18.4µM*	0.2%	i	-4.9%	i
Cc1ccc(C(=O)N/C(=C\c2ccc(-c3ccccc3[N+](=O)[O-])o2)C(=O)NCCCN(C)C)cc1	2.2%	11.5%	i	-22.4%	i
CCOc1ccc(C(=O)NC2C(=O)N3C(C(=O)O)=C(COC(C)=O)CSC23)cc1OCC (stereo not given)	-8.7%	16.4µM*	i	?	i
Clc1ccc(-c2cn(-c3ccc(Cl)cc3)c3[n+]2CCCCC3)cc1	-11.2%	19.1%	i	?	?
O=C(NCCc1cccc(Cl)c1)c1ccc(OC2CCN(Cc3ccccn3)CC2)cc1	5.4%	9.4%	i	?	i
CC1CCc2nc(/C(C#N)=C/c3ccncc3)sc2C1 (stereo not given)	7.31µM*	?	?	?	i
Cc1sc2nc(C)n(/N=C/c3ccc(O)cc3)c(=O)c2c1C	0.1%	1.4%	i	2.3%	i

Screening results from PubChem.
